The source of these data is PubChem BioAssay (EPA / NIEHS).

A short description of assay [1]: ATG_ISRE_CIS: Attagene CIS-FACTORIAL HepG2 Assay for human Interferon Regulatory Factor 1 (IRF1) binding to an Interferon-Stimulated Response Element (ISRE) (AID 2282948). The following applies: HepG2 ISRE cis-reporter (Attagene), mRNA transcription readout; actives raise or lower the signal. Summed up:
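Multiplexed mRNA reporter readout in human liver HepG2 cells: cis-element-driven reporters transfected, compound added for 24 h, transcripts amplified, fluorescently labelled and sized by capillary electrophoresis; curve fitting bidirectional against DMSO.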

Assay [2] is described as follows: ATG_M_32_CIS: Attagene CIS-FACTORIAL HepG2 Assay for M32 Transcription Factor (Internal Marker) (AID 2282949).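 Further: background control marker of the multiplexed CIS panel rather than a real target.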 Conditions: HepG2 Attagene cis-factorial M32 reporter, mRNA; actives raise or lower the signal. Summed up:
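HepG2 transfectants (cis-regulated reporter transcription units) dosed 24 h. Reporter mRNA by RT-PCR plus CE, analysed as gain or loss relative to DMSO.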

In assay [3] the target is Hypoxia-inducible factor 1-alpha (Homo sapiens) (UniProt Q16665). In words: ATG_HIF1a_CIS: Attagene CIS-FACTORIAL HepG2 Assay for human Hypoxia Inducible Factor 1 (HIF1A) (AID 2282951). Conditions: HepG2 Attagene cis-factorial HIF1a reporter transcription; actives raise or lower the signal. In outline:
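Dosed 24 h, transfected HepG2 cells yielded total RNA whose reporter transcripts were RT-PCR-amplified and sized by capillary electrophoresis using fluorescent labelling; DMSO defined baseline, with gain and loss of signal both fitted.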

For assay [4], the target named is Hepatocyte nuclear factor 6 (Homo sapiens) (UniProt Q9UBC0). In words: ATG_HNF6_CIS: Attagene CIS-FACTORIAL HepG2 Assay for human Hepatocyte Nuclear Factor 6 (HNF6) (AID 2282952). Conditions: HepG2 Attagene cis-factorial HNF6 reporter transcription; actives raise or lower the signal. In outline: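 Readout: fluorescent reporter-transcript fragments resolved by capillary electrophoresis after RT-PCR, reflecting endogenous factor activity in transfected HepG2. Exposure 24 h. Gain or loss of signal fitted bidirectionally against DMSO.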

Assay [5] deals with Heat shock factor protein 1 (Homo sapiens) (UniProt Q00613). In words: ATG_HSE_CIS: Attagene CIS-FACTORIAL HepG2 Assay for human Heat Shock Transcription Factor 1 (HSE) (AID 2282953). The following applies: HepG2 HSE cis-reporter, Attagene RNA transcription; actives raise or lower the signal. Summed up: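 Endogenous transcription factor activity in transiently transfected HepG2, read as reporter mRNA by RT-PCR with fluorescent capillary electrophoresis after 24 h. Gain or loss of signal fitted versus DMSO baseline.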

The nature of assay [6]: ATG_MRE_CIS: Attagene CIS-FACTORIAL HepG2 Assay for human Metal Responsive Element (MRE) (AID 2282954). The following applies: HepG2 MRE cis-reporter transcription, Attagene multiplex; actives raise or lower the signal. Summed up:
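Cells were transfected with cis-promoter reporter transcription units, then dosed for 24 h. RNA was reverse-transcribed, amplified, fluorescently labelled and resolved by capillary electrophoresis, and activity was fitted in both directions relative to DMSO.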

Assay [7] in a line: ATG_PBREM_CIS: Attagene CIS-FACTORIAL HepG2 Assay for human Phenobarbital-responsive Enhancer Module (PBREM) (AID 2282955). The following applies: HepG2 PBREM cis-reporter, Attagene multiplexed transcription; actives raise or lower the signal. Summed up:
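Transfected liver-derived HepG2 cells exposed 24 h; PBREM reporter transcript quantified via RT-PCR and capillary electrophoresis, with activity in either direction referenced to DMSO.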

Assay [8] deals with Paired box protein Pax-6 (Homo sapiens) (UniProt P26367). In words: ATG_Pax6_CIS: Attagene CIS-FACTORIAL HepG2 Assay for human Paired Box 6 (PAX6) (AID 2282956). Conditions: HepG2 CIS-FACTORIAL PAX6 reporter transcription, RNA readout; actives raise or lower the signal. Summed up: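 Fluorescent RT-PCR products separated by capillary electrophoresis report PAX6-linked promoter mRNA in HepG2 cells 24 h post-dose. Curves fitted bidirectionally, DMSO as negative control.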

The nature of assay [9]: ATG_PXRE_CIS: Attagene CIS-FACTORIAL HepG2 Assay for human Pregnane X Receptor Element (PXRE) (AID 2282957). The following applies: HepG2 Attagene CIS-FACTORIAL PXRE reporter, mRNA; actives raise or lower the signal. In outline: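 Read-out: fluorescence of reporter-specific RT-PCR products resolved by capillary electrophoresis, fitted bidirectionally relative to DMSO. Human HepG2 liver cells carried transfected cis-promoter reporter units and were exposed to chemicals for 24 h.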

Assay [10] is described as follows: ATG_Sox_CIS: Attagene CIS-FACTORIAL HepG2 Assay for human SRY-box transcription factor (SOX) (AID 2282960). Conditions: HepG2 Attagene cis-factorial SOX reporter, mRNA; actives raise or lower the signal. Summed up:
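Gain- or loss-of-signal endpoint, fitted bidirectionally with DMSO as negative control. Based on reporter mRNA from transfected HepG2 cells harvested 24 h post-treatment and quantified via RT-PCR and capillary electrophoresis.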

In assay [11] the target is Transcription factor Sp1 (Homo sapiens) (UniProt P08047). The assay can be described thus: ATG_Sp1_CIS: Attagene CIS-FACTORIAL HepG2 Assay for human Specificity Protein 1 (Sp1) (AID 2282961). The following applies: HepG2 Sp1 cis-reporter transcription, actives raise or lower the signal. Summed up:
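Endpoint reflects endogenous Sp1 transcriptional activity, not an exogenous fusion protein: HepG2 cells with transfected cis-regulated reporters, 24 h dosing, RT-PCR/capillary electrophoresis mRNA read-out, DMSO-normalised bidirectional fit.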

Assay [12] is described as follows: ATG_SREBP_CIS: Attagene CIS-FACTORIAL HepG2 Assay for human Sterol Regulatory Element Binding (SREBP) (AID 2282962). The following applies: HepG2 Attagene cis-factorial SREBP reporter, mRNA; actives raise or lower the signal. In outline:
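Endogenous factor activity is measured in HepG2 through multiplexed reporter units under cis-element control. Following a 24 h incubation, reporter transcripts are reverse-transcribed, PCR-amplified and sized by capillary electrophoresis; activity is fitted in both directions relative to DMSO.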

Assay [13] has as its target Signal transducer and activator of transcription 3 (Homo sapiens) (UniProt P40763). In words: ATG_STAT3_CIS: Attagene CIS-FACTORIAL HepG2 Assay for human Signal Transducer and Activator of Transcription 3 (STAT3) (AID 2282963). The following applies: HepG2, Attagene cis-factorial STAT3 reporter transcription; actives raise or lower the signal. Summed up: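 HepG2, MRTU-transfected, 24 h dosing. RNA → RT → PCR → FAM label → HpaI → CE. Bidirectional fit vs DMSO.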

Assay [14] in a line: ATG_TA_CIS: Attagene CIS-FACTORIAL HepG2 Assay for human TA Basal Promoter (AID 2282964). Conditions: HepG2 Attagene CIS-factorial TA basal promoter reporter; actives raise or lower the signal. In outline:
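Background-control readout: TA basal promoter reporter mRNA, fitted in both directions relative to DMSO. Measured by RT-PCR and capillary electrophoresis 24 hours after treating HepG2 human liver cells transiently carrying multiplexed cis-regulated reporter constructs.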

The nature of assay [15]: ATG_TCF_b_cat_CIS: Attagene CIS-FACTORIAL HepG2 Assay for human T-Cell-Factor with beta-catenin (TCF/b-cat) (AID 2282965). The following applies: HepG2 TCF/beta-catenin cis-reporter transcription, actives raise or lower the signal. In outline: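 Using capillary electrophoresis as the read-out, labelled reporter cDNA fragments from transiently transfected HepG2 were sized and quantified. Exposure lasted 24 hours; activity in either direction was referenced to DMSO.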

Assay [16] can be described thus: ATG_PPRE_CIS: Attagene CIS-FACTORIAL HepG2 Assay for human Peroxisome Proliferator-activated Response Element (PPRE) (AID 2282958). The following applies: HepG2 PPRE cis-element reporter, Attagene transcription factor profiling; actives raise or lower the signal. In outline: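 Measured endpoint: PPRE-controlled reporter mRNA, detected by RT-PCR and capillary electrophoresis fluorescence, from transiently transfected HepG2 cells 24 h after dosing. Curves fitted in both directions using DMSO baseline.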

Assay [17] can be described thus: ATG_RORE_CIS: Attagene CIS-FACTORIAL HepG2 Assay for human RAR-related Orphan Receptor Element (RORE) (AID 2282959). The following applies: HepG2 Attagene cis-factorial RORE reporter, mRNA; actives raise or lower the signal. In outline: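 Transiently transfected HepG2 reporter cells were treated 24 h. Reporter transcripts were detected by RT-PCR and capillary electrophoresis, with bidirectional fitting against DMSO.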

The nature of assay [18]: ATG_M_06_CIS: Attagene CIS-FACTORIAL HepG2 Assay for M06 Transcription Factor (Internal Marker) (AID 2282950). The following applies: HepG2 Attagene CIS-FACTORIAL M06 internal marker reporter; actives raise or lower the signal. In outline:
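Serves as a background control readout. Transfected HepG2 exposed to compounds for 24 h, then reporter transcripts quantified by fluorescent RT-PCR and capillary electrophoresis. Both directions fitted against DMSO baseline.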

Calls of active or inactive are those of the source. How the source made its calls: active means hit-call score of the fitted dose curve at least 0.9, where 1 is the maximum; inactive means score below 0.9.

Transcription factor Sp1 (Homo sapiens), sequence (P08047 whole entry, looked up, the tested form may be a part): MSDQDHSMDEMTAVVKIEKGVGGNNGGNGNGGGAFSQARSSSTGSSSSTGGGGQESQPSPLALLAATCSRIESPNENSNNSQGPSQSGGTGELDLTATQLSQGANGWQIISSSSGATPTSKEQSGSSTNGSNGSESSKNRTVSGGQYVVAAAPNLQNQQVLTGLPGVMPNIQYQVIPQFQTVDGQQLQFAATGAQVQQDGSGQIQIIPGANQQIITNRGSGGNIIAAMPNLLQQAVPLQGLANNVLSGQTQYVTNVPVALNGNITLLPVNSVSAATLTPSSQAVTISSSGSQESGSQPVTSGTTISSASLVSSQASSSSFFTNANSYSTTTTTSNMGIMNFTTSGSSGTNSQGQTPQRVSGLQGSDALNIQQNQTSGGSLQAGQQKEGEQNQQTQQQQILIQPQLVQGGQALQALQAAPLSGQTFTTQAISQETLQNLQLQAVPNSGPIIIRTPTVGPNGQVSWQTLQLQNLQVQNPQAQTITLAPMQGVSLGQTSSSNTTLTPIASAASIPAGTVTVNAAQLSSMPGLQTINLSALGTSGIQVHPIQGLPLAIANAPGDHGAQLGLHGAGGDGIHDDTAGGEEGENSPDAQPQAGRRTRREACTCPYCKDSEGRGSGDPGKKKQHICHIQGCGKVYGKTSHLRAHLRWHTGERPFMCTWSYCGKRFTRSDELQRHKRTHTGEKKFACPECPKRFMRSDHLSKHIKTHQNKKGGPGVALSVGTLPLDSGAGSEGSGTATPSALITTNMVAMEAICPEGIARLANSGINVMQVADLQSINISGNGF
Paired box protein Pax-6 (Homo sapiens), sequence (P26367 whole entry, looked up): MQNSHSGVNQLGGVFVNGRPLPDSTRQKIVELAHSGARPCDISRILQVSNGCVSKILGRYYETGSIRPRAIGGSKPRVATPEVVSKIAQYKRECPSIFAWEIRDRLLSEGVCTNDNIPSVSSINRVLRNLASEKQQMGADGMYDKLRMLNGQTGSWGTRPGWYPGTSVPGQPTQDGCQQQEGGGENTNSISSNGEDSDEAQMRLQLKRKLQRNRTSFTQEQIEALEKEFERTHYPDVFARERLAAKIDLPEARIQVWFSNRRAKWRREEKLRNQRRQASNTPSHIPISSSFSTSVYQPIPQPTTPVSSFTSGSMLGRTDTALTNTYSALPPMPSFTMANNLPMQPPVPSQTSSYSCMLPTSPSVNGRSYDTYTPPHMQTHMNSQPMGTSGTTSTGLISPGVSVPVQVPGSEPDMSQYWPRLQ
Heat shock factor protein 1 (Homo sapiens), sequence (Q00613 whole entry, looked up): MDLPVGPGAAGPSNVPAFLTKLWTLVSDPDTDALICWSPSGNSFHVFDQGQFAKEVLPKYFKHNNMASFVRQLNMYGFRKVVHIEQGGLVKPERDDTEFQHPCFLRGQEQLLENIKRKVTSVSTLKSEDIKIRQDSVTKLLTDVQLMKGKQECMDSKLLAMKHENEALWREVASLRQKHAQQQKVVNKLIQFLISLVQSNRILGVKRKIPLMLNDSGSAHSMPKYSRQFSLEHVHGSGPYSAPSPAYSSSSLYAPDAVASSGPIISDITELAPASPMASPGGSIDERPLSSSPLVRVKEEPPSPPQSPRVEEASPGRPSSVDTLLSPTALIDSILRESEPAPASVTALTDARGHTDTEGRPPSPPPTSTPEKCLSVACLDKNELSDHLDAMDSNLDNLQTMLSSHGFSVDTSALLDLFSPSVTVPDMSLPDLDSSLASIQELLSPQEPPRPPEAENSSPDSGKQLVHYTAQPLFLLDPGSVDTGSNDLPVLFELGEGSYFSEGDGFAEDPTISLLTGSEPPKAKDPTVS
Hypoxia-inducible factor 1-alpha (Homo sapiens), sequence (Q16665 whole entry, looked up): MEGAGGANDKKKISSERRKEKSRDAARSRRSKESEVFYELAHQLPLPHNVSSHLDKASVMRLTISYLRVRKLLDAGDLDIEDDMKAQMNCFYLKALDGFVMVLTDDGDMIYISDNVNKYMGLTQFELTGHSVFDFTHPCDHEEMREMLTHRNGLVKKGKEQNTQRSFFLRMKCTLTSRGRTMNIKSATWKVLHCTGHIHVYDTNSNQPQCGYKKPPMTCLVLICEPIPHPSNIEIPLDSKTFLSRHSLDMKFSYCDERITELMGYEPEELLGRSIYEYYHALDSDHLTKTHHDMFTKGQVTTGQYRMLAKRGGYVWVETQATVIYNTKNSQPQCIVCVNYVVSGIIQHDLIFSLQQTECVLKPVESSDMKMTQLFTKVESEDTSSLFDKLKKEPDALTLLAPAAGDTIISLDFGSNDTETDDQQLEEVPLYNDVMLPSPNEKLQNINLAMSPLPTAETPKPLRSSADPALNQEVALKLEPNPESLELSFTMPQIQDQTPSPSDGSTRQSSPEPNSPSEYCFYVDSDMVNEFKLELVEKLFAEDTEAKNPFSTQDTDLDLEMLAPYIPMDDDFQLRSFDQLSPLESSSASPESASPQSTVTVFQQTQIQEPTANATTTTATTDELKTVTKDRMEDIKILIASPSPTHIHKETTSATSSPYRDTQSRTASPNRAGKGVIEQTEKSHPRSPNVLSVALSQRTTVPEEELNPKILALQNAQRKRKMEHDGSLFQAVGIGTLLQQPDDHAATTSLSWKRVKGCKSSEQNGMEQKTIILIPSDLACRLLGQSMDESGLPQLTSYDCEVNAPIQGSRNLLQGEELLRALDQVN
Hepatocyte nuclear factor 6 (Homo sapiens), sequence (Q9UBC0 whole entry, looked up, the tested form may be a part): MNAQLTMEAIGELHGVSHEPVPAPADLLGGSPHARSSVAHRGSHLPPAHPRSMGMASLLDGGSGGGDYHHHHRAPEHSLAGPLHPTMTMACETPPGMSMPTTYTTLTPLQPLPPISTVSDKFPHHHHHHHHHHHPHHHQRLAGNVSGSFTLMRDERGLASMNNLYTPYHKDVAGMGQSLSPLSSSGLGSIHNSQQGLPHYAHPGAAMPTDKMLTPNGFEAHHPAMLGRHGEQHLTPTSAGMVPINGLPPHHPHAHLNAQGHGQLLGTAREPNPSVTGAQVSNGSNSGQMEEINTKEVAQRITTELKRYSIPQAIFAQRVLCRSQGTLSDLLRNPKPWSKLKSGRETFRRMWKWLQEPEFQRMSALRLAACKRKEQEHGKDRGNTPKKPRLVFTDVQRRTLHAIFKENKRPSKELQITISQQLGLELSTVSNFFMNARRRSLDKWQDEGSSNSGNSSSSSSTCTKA
Signal transducer and activator of transcription 3 (Homo sapiens), sequence (P40763 whole entry, looked up): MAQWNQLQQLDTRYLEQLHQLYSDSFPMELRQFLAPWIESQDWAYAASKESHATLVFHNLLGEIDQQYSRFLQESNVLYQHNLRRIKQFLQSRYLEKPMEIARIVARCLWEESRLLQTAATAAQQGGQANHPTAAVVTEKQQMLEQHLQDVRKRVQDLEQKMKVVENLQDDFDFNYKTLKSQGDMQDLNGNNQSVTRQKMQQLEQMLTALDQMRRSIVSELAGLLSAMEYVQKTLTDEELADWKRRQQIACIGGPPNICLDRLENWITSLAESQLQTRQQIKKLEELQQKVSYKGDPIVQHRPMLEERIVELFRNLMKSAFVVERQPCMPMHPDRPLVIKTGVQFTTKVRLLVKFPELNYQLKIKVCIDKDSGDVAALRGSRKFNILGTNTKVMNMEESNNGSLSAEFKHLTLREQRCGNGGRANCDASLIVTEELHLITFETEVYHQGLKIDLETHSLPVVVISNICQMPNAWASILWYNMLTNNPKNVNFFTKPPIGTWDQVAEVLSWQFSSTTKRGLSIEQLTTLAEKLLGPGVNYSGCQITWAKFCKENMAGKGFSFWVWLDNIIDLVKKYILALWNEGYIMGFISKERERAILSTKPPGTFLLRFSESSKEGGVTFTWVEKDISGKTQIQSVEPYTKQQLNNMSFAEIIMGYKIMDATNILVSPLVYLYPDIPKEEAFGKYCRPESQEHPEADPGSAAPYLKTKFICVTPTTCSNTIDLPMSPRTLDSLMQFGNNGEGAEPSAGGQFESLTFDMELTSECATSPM

`CC(C)CCCCCCc1ccc(OCCOCCO)cc1`: the molecule was called inactive in assay [1], in assay [2], in assay [3], in [4], in assay [5] and in assay [6]. Moreover, the result in assay [7], in [8], in [9], in assay [10], in assay [11] and in [12] was inactive. The molecule was called inactive in assay [13], in assay [14] and in assay [15].

Consider `CS(=O)(=O)OCCCCOS(C)(=O)=O`, for which the molecule was called inactive in [1], in [2], in [4], in assay [5], in assay [6] and in assay [8]. Moreover, the result in [16], in assay [17], in [11], in [12], in [13] and in [14] was inactive. The result in assay [15] was inactive. In addition, the AC50 in assay [9] is 55.8 µM (active).

For `CCOc1ccc(NC(=O)CC(C)O)cc1` (configuration not stated), the molecule was called inactive in assay [1], in assay [2], in assay [18], in assay [3], in assay [4] and in [5]. In addition, the result in assay [6], in [8], in [9], in assay [16], in assay [17] and in assay [10] was inactive. In addition, the molecule was called inactive in assay [11], in [12], in [13], in assay [14] and in assay [15].

Regarding `Brc1ccc(Br)c(Br)c1`, the result in assay [1], in assay [2], in assay [18], in assay [3], in assay [4] and in assay [5] was inactive. The molecule was classed as inactive in [6], in [8], in [9], in assay [11], in [12] and in assay [13]. The call in assay [14] and in assay [15] was inactive.

As to `Nc1ccn([C@H]2CS[C@@H](CO)O2)c(=O)n1`, the call in assay [1], in [18], in assay [4], in assay [5], in [6] and in assay [7] was inactive. Moreover, the result in assay [8], in [9], in assay [16], in [17], in [10] and in assay [11] was inactive. Besides, the outcome in assay [12], in assay [13], in assay [14] and in assay [15] was inactive.

Regarding `C[C@@H]1CCN(C(=O)[C@H](CCCN=C(N)N)NS(=O)(=O)c2cccc3c2NC[C@H](C)C3)[C@@H](C(=O)O)C1`, the call in [1], in assay [2], in assay [3], in assay [4], in assay [5] and in assay [6] was inactive. In addition, the result in [7], in assay [8], in assay [9], in assay [10], in assay [12] and in assay [13] was inactive. Also, the molecule was called inactive in assay [14] and in [15].

Consider `COC(=O)C=C(C)CCC=C(C)C`, for which the call in [1], in [2], in assay [18], in assay [3], in assay [4] and in assay [5] was inactive. Also, the molecule was called inactive in assay [6], in assay [8], in assay [16], in assay [17], in [10] and in assay [11]. The result in assay [12], in assay [13], in assay [14] and in assay [15] was inactive. Moreover, the AC50 in assay [9] was 7.51 µM (active).
